Legend:
Assay in all cases: DAPPL (digital affinity profiling via proximity ligation, sequencing); 10 mM Tris-HCl pH 7.5, 50 mM NaCl, 1 mM DTT, 4% glycerol, room temperature, 30 min; GST-TFs on glutathione beads, 16-mer random dsDNA library, 0.1% formaldehyde crosslink after washing; high values mean tight binding
[1] = target: T1, FEV (Homo sapiens, UniProt Q99581 1-238); conditions: protein: recombinant; tags: N-terminal GST; dsDNA, one strand shown
T1 sequence: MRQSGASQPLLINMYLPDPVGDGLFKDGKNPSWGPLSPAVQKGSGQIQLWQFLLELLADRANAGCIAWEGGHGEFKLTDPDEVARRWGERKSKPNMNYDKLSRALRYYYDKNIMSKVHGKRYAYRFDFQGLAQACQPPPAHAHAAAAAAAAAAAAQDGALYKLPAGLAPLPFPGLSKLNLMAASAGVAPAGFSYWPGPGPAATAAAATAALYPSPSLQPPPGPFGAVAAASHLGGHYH
How it was run: (§1)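 The binding signal reported is, for every hexamer, its read frequency for a factor over its read frequency for the tag-only sample. Reads came from pools of yeast-expressed, GST-fused human transcription factors on glutathione beads, barcoded with DNA and mixed with that sample, which were incubated with 200 nmole of a random double-stranded 16-mer DNA library in Tris/NaCl/DTT/glycerol buffer at room temperature for 30 min. After washing, the pools were crosslinked with 0.1% formaldehyde, proximity-ligated with BsaI/T4 ligase for 1 h at 37 °C, PCR-amplified and sequenced on an Illumina NextSeq500.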

[2] = target: ETV5 (Homo sapiens, UniProt P41161 1-510); conditions: protein: recombinant; tags: N-terminal GST; dsDNA, one strand shown
How it was run: as §1

[3] = target: HSF1 (Homo sapiens, UniProt Q00613 1-529); conditions: protein: recombinant; tags: N-terminal GST; chain copies: 3; dsDNA, one strand shown
How it was run: as §1

[4] = target: T2, SPIC (Homo sapiens, UniProt Q8N5J4 1-248); conditions: protein: recombinant; tags: N-terminal GST; dsDNA, one strand shown
T2 sequence: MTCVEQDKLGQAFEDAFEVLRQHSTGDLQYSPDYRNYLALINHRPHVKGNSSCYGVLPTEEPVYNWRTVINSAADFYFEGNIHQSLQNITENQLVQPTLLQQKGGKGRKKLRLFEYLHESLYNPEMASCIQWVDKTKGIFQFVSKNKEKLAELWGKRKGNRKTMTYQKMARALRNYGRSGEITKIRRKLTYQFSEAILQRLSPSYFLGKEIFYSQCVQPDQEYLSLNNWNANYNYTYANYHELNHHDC
How it was run: as §1

[5] = target: ELF4 (Homo sapiens, UniProt Q99607 1-663); conditions: protein: recombinant; tags: N-terminal GST; dsDNA, one strand shown
How it was run: as §1

[6] = target: T3, ELK4 (Homo sapiens, UniProt P28324-2 1-405); conditions: protein: recombinant; tags: N-terminal GST; dsDNA, one strand shown
T3 sequence: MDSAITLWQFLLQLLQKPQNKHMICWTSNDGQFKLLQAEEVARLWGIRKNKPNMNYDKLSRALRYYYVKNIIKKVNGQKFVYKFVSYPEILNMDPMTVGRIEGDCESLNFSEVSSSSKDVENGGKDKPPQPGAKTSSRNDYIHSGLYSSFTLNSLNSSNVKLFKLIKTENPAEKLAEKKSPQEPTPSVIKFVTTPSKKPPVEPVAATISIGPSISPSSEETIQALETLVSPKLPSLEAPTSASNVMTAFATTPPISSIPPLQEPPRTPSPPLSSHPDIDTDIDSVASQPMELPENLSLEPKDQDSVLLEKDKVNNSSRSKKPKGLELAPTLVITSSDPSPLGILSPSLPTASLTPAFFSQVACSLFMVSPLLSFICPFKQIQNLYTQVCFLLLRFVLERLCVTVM
How it was run: as §1

[7] = target: T4, ETV2 (Homo sapiens, UniProt O00321 1-342); conditions: protein: recombinant; tags: N-terminal GST; dsDNA, one strand shown
T4 sequence: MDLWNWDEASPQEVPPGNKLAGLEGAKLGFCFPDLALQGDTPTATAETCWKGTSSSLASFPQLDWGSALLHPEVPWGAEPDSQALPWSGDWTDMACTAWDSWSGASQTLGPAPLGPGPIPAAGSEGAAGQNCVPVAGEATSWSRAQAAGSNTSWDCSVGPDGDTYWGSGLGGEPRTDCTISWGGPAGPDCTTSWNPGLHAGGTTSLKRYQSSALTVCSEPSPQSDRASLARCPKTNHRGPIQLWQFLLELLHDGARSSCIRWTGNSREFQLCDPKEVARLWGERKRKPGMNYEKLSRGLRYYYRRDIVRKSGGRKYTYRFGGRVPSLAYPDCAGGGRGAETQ
How it was run: as §1

[8] = target: T5, ELF3 (Homo sapiens, UniProt P78545 1-371); conditions: protein: recombinant; tags: N-terminal GST; dsDNA, one strand shown
T5 sequence: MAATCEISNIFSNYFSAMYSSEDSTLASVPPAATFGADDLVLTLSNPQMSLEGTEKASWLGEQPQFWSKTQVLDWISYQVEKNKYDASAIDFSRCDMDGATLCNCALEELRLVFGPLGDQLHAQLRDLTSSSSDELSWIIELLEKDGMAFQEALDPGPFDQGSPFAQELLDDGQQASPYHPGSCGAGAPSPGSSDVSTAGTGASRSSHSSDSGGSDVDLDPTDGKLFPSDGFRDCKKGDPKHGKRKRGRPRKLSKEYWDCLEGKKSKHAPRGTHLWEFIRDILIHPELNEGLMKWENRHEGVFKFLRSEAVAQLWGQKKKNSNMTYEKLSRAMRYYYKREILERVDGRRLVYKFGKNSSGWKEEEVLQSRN
How it was run: as §1

[9] = target: CRX (Homo sapiens, UniProt O43186 1-299); conditions: protein: recombinant; tags: N-terminal GST; dsDNA, one strand shown
How it was run: as §1

[10] = target: ETV1 (Homo sapiens, UniProt P50549 1-477); conditions: protein: recombinant; tags: N-terminal GST; dsDNA, one strand shown
How it was run: as §1

[11] = target: T6, ERF (Homo sapiens, UniProt P50548 1-548); conditions: protein: recombinant; tags: N-terminal GST; dsDNA, one strand shown
T6 sequence: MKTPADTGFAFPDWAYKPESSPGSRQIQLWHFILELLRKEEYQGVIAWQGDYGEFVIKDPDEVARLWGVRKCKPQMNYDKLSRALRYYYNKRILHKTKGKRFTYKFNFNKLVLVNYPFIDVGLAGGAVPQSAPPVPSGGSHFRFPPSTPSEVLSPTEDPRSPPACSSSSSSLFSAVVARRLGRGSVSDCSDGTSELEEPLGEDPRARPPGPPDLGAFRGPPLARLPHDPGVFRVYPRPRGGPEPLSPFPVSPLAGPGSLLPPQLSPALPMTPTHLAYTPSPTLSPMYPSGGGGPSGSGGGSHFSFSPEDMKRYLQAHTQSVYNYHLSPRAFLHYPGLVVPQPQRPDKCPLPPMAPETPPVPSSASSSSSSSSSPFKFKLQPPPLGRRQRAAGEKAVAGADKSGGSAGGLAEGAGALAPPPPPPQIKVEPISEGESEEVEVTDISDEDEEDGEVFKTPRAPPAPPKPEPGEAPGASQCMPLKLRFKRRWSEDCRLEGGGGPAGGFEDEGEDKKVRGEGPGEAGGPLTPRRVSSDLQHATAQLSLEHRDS
How it was run: as §1

[12] = target: T7, ETV3L (Homo sapiens, UniProt Q6ZN32 1-361); conditions: protein: recombinant; tags: N-terminal GST; dsDNA, one strand shown
T7 sequence: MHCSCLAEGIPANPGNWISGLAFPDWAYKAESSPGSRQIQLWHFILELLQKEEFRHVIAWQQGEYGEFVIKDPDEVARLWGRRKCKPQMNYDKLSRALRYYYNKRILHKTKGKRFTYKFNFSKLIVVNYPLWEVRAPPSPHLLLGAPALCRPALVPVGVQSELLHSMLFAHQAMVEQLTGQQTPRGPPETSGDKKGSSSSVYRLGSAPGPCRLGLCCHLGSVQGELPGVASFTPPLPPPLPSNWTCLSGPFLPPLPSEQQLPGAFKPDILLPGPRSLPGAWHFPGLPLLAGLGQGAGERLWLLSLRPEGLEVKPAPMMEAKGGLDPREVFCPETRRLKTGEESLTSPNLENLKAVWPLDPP
How it was run: as §1

[13] = target: T8, ETS2 (Homo sapiens, UniProt P15036 1-469); conditions: protein: recombinant; tags: N-terminal GST; dsDNA, one strand shown
T8 sequence: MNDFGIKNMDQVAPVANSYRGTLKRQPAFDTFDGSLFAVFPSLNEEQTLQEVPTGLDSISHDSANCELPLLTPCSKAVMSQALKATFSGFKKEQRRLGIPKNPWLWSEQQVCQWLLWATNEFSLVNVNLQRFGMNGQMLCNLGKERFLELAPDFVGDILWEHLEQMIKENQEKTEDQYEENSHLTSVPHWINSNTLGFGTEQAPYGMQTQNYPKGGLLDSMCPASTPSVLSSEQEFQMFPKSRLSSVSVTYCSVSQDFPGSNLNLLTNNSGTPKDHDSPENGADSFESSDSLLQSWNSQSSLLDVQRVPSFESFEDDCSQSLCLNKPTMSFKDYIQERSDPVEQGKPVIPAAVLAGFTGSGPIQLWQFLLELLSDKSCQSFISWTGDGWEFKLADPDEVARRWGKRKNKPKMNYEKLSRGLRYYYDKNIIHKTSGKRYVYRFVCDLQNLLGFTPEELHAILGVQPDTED
How it was run: as §1

[14] = target: T9, SPDEF (Homo sapiens, UniProt O95238 1-335); conditions: protein: recombinant; tags: N-terminal GST; dsDNA, one strand shown
T9 sequence: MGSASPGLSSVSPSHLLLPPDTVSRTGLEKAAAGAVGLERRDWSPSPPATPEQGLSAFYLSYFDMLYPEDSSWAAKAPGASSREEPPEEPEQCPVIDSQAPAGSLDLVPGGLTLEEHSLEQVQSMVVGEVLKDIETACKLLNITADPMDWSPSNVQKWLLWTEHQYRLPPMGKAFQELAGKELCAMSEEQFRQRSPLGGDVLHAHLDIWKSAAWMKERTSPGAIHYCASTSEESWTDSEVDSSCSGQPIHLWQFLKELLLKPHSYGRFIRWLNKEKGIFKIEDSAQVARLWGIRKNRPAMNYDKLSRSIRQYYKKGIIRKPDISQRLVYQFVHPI
How it was run: as §1

[15] = target: T10, ETV7 (Homo sapiens, UniProt Q9Y603 1-341); conditions: protein: recombinant; tags: N-terminal GST; dsDNA, one strand shown
T10 sequence: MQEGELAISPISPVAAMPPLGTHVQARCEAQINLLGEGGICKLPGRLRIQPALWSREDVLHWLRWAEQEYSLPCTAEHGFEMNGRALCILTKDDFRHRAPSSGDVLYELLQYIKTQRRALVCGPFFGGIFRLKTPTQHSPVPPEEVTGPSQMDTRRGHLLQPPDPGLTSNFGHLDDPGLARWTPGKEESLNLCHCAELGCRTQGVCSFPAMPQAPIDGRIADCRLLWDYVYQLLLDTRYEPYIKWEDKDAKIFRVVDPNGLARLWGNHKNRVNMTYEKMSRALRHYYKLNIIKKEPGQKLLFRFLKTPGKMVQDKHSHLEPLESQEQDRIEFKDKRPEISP
How it was run: as §1

[16] = target: T11, ELF5 (Homo sapiens, UniProt Q9UKW6-2 1-255); conditions: protein: recombinant; tags: N-terminal GST; dsDNA, one strand shown
T11 sequence: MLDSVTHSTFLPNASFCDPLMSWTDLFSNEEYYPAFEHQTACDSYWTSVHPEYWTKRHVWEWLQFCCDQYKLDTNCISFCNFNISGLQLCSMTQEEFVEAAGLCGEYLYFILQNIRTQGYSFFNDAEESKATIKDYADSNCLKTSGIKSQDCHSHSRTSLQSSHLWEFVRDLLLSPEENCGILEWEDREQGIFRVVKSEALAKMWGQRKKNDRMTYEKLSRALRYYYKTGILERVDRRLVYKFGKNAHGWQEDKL
How it was run: as §1

[17] = target: T12, ETV3 (Homo sapiens, UniProt P41162-2 1-143); conditions: protein: recombinant; tags: N-terminal GST; dsDNA, one strand shown
T12 sequence: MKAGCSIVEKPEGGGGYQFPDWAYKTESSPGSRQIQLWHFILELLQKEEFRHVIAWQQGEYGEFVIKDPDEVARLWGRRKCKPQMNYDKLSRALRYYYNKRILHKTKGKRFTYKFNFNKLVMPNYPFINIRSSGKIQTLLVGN
How it was run: as §1

[18] = target: ETV6 (Homo sapiens, UniProt P41212 1-452); conditions: protein: recombinant; tags: N-terminal GST; dsDNA, one strand shown
How it was run: as §1

Chain of ETV5 (P41161 whole entry): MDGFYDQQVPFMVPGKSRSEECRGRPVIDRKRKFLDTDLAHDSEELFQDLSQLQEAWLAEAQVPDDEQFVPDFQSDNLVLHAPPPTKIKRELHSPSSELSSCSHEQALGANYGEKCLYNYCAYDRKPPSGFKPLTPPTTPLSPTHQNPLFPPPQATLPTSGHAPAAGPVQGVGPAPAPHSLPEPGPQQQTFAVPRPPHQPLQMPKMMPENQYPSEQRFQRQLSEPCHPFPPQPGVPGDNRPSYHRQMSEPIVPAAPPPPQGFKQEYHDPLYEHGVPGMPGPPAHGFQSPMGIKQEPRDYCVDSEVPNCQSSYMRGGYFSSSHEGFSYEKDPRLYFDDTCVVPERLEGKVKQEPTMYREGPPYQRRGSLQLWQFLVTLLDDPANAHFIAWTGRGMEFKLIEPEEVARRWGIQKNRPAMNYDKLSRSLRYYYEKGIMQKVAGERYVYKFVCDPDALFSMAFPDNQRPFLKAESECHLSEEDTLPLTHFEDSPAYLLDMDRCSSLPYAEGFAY
Chain of ELF4 (Q99607 whole entry): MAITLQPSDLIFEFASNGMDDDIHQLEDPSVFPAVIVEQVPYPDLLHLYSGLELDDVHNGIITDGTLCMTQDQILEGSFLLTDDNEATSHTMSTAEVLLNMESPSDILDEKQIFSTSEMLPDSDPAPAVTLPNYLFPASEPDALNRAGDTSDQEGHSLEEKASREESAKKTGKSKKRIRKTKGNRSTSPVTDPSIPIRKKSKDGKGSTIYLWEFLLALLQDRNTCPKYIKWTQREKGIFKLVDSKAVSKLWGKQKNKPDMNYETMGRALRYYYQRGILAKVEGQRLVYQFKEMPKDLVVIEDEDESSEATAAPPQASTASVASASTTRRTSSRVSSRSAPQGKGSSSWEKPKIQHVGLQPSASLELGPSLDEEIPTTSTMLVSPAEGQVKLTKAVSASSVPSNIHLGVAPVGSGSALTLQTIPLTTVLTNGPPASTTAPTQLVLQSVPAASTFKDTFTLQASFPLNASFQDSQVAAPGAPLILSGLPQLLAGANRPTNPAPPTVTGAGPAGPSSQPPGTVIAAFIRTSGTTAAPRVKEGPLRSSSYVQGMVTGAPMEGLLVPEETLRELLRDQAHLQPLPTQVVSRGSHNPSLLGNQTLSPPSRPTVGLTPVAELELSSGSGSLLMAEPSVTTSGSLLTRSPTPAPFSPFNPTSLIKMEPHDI
Chain of HSF1 (Q00613 whole entry): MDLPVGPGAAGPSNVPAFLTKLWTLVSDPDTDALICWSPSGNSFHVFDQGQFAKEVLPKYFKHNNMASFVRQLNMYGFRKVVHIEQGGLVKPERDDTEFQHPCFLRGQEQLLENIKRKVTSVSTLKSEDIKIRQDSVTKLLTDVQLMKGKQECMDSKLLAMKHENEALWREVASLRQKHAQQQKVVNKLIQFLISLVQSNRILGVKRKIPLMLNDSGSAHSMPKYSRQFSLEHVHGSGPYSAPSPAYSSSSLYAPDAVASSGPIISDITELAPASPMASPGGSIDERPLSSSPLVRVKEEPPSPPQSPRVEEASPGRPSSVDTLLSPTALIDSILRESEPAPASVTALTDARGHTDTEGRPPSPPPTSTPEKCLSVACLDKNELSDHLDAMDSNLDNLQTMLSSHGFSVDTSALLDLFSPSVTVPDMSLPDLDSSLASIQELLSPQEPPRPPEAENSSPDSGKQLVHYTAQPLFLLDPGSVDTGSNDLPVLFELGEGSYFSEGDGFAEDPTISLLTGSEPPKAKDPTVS
Chain of CRX (O43186 whole entry): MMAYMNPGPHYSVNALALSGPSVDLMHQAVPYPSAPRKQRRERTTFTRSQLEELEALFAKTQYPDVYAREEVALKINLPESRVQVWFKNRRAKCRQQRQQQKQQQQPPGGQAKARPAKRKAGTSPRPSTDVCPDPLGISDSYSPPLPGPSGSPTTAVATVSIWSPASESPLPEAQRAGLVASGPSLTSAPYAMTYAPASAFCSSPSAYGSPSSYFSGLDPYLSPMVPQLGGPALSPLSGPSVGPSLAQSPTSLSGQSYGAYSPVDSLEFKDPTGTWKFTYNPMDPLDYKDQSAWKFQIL
Chain of ETV6 (P41212 whole entry): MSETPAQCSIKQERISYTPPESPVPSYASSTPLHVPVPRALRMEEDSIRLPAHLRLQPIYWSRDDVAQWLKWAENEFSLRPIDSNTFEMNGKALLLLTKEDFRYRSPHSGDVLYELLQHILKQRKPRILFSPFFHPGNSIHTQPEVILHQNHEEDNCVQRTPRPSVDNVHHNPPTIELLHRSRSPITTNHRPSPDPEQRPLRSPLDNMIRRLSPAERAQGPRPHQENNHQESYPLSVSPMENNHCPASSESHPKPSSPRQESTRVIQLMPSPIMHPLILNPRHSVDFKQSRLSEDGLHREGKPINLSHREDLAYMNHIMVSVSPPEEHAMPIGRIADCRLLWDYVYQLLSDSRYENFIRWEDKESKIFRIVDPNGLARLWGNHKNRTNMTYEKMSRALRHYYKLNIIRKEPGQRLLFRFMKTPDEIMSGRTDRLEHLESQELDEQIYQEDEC
Chain of ETV1 (P50549 whole entry): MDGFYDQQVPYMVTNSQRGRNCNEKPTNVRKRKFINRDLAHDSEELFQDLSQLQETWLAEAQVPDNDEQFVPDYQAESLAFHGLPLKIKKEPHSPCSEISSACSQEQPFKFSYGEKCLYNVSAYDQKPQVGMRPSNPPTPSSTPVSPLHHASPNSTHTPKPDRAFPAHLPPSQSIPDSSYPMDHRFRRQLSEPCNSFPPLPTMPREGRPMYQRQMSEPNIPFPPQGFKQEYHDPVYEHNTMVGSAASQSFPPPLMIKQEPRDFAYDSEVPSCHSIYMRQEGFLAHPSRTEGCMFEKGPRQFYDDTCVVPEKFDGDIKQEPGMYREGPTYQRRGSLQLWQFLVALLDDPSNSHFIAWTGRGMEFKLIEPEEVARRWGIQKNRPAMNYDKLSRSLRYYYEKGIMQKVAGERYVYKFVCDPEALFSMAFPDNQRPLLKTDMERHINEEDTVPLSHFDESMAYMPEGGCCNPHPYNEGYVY

Question: How did the binding signal [1] turn out when CTTCGC was run?
Answer: 1.41 fold enrichment (6-mer frequency, TF over GST control)

Question: What about the binding signal [2] of the same sequence?
Answer: 1.31 fold enrichment (6-mer frequency, TF over GST control)

Question: And the binding signal [3]?
Answer: 1.63 fold enrichment (6-mer frequency, TF over GST control)

Question: And the binding signal [4]?
Answer: 1.18 fold enrichment (6-mer frequency, TF over GST control)

Question: And the binding signal [5]?
Answer: 1.45 fold enrichment (6-mer frequency, TF over GST control)

Question: What about the binding signal [6] of the same sequence?
Answer: 1.32 fold enrichment (6-mer frequency, TF over GST control)

Question: And the binding signal [7]?
Answer: 1.62 fold enrichment (6-mer frequency, TF over GST control)

Question: And the binding signal [8]?
Answer: 1.37 fold enrichment (6-mer frequency, TF over GST control)

Question: And the binding signal [9]?
Answer: 1.24 fold enrichment (6-mer frequency, TF over GST control)

Question: And the binding signal [10]?
Answer: 1.52 fold enrichment (6-mer frequency, TF over GST control)

Question: And the binding signal [11]?
Answer: 1.61 fold enrichment (6-mer frequency, TF over GST control)

Question: And the binding signal [12]?
Answer: 1.45 fold enrichment (6-mer frequency, TF over GST control)

Question: What about the binding signal [13] of the same sequence?
Answer: 1.42 fold enrichment (6-mer frequency, TF over GST control)

Question: And the binding signal [14]?
Answer: 1.54 fold enrichment (6-mer frequency, TF over GST control)

Question: And the binding signal [15]?
Answer: 1.38 fold enrichment (6-mer frequency, TF over GST control)

Question: What about the binding signal [16] of the same sequence?
Answer: 1.34 fold enrichment (6-mer frequency, TF over GST control)

Question: And the binding signal [17]?
Answer: 1.43 fold enrichment (6-mer frequency, TF over GST control)

Question: What about the binding signal [18] of the same sequence?
Answer: 1.34 fold enrichment (6-mer frequency, TF over GST control)

— PMC7862700, “An all-to-all approach to the identification of sequence-specific readers for epigenetic DNA modifications on cytosine”
